Test results taken from PubChem BioAssay AID504357 (The Scripps Research Institute Molecular Screening Center, 2011).
Where “and” joins values, the source holds several entries; their conditions need not be identical. Equal values may be shown once. Screen size: about 340,000 compounds; about 700 (0.21%) were called active. The sample as a whole holds a higher share of actives than the screen did. Unmarked numbers belong to inactive results. Cut-off read from the data, not from the text of the source: active = inhibition above about 22% (passing the limit was not always enough); inactive = the rest.

What follows are compounds tested against Mu-type opioid receptor (Homo sapiens) + Delta-type opioid receptor (Homo sapiens) (UniProt P35372+P41143) (assay: inverse agonists of MOR-DOR heterodimerization, primary screen, cell-based, luminescence (AID 504357;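 note: 0% = cells with DMSO and 100% = wells without cells with DMSO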)). Conditions: cell-based MOR-DOR heterodimer luminescence, inverse agonism; at 9.3 µM; stronger effect = higher value.
Mu-type opioid receptor (Homo sapiens) + Delta-type opioid receptor (Homo sapiens), sequence (P35372 whole entry, looked up): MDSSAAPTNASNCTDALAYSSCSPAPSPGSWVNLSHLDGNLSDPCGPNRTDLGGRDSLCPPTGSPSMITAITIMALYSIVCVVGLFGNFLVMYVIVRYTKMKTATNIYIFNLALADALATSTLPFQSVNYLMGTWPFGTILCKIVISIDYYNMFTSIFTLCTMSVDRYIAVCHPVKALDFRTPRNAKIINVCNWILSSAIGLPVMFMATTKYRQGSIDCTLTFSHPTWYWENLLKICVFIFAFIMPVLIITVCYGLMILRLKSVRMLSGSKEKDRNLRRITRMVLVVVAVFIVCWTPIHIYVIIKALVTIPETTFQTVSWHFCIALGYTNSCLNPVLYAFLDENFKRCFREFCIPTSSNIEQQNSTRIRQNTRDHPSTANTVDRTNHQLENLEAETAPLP
Mu-type opioid receptor (Homo sapiens) + Delta-type opioid receptor (Homo sapiens), sequence (P41143 whole entry, looked up): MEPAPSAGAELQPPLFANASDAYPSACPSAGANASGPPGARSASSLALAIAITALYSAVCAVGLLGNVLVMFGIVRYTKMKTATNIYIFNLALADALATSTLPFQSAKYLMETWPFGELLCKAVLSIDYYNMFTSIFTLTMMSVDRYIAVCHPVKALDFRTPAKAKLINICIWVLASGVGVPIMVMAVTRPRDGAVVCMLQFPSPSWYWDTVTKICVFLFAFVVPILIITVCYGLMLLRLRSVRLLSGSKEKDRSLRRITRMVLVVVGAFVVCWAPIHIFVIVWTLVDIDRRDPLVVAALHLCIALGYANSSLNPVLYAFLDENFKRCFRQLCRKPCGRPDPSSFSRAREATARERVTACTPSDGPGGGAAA

| Structure (SMILES) | inhibition |
| --- | --- |
| N#C/C(=C/c1ccc(Cl)cc1)NC(=O)c1ccccc1 | -2.56% |
| CC(C)OC(=O)CN1CCN(c2ccc(Cl)cc2)CC1 | -2.26% |
| CCOc1ccc(NC(=O)c2cccc3c2C(=O)N(CC2CCCO2)C3)cc1 (stereo not drawn) | 23.6% (active) |
| Cc1cccc2c1N(CC(=O)OC(C)C)C(=O)C2=O | 67.2% (active) |
| CCN(CCCNC(=O)C1CCN(S(=O)(=O)c2cnc[nH]2)CC1)c1ccccc1 | -0.9% |
| CC(C)OC(=O)CN1C(=O)C(=O)c2ccccc21 | 96.4% (active) |
| O=C(CN1CCCSc2ccccc21)N1CCN(S(=O)(=O)c2cccc(F)c2)CC1 | 9.06% |
| CCOC(=O)c1cccc(NC(=O)C2CCN(c3ncnc4c3nc3n4CCCCC3)CC2)c1 | -0.14% |
| Cc1ccc(CN(C(=O)c2sc3ccccc3c2Cl)C2CCS(=O)(=O)C2)cc1 (stereo not drawn) | -141% |
| COc1ccc(CNCCCn2cnc3c(OCc4ccccc4)ncnc32)cc1 | 11.7% |
| O=S(=O)(c1ccc(Br)cc1)n1ccc2ccccc21 | -60.1% |
| CC(C)CCSc1ncnc2c1oc1nc3c(cc12)COC(C)(C)C3 | 5.61% |
| O=C(NNC(=O)c1ccc(Cl)cc1Cl)c1cccs1 | 2.42% |
| O=[N+]([O-])/C=C/c1ccc2c(ccn2Cc2ccccc2)c1 | 38.9% (active) |
| Cc1ccc2c(c1)-c1c(ssc1=S)C(C)(C)N2C(=O)CN1C(=O)c2ccccc2C1=O | 11.6% |
| Oc1ccc(N=Nc2nccs2)c(O)c1 | 37.2% (active) |
| C=CCn1c(N)c(C(=O)OCC(C)C)c2nc3ccccc3nc21 | 55.7% (active) |
| COC(=O)c1cc2occc2n1Cc1nc(-c2ccccc2C)oc1C | -3.9% |
| Cc1ccsc1C(=O)NCCc1ccco1 | 7.66% |
| CCOc1cc(NS(=O)(=O)c2ccc(OC)cc2)c(OCC)cc1NC(C)=O | -4.39% |
| Cc1nc2cc(NC(=O)CSc3nc4c(C)cccc4cc3C#N)ccc2s1 | 12.7% |
| COc1cccc(CNC(=O)C2CCCN(S(=O)(=O)N3CC(C)CC(C)C3)C2)c1 (stereo not drawn) | 16% |
| C/C(O)=C\c1nc(=O)c2c(C)cc(C)nc2n1-c1ccccc1 | -10.5% |
| Cc1cccc(CC2(O)C(=O)Nc3ccccc32)n1 (stereo not drawn) | 15.9% |
| Cc1cc(Cl)c(S(=O)(=O)NCc2cccnc2)cc1OCC(N)=O | 11.2% |

| Structure (SMILES) | inhibition |
| --- | --- |
| O=S(=O)(NCc1ccccc1)c1ccc(S(=O)(=O)N2CCCC2)cc1 | 7.6% |
| Cc1ccc(CN(CC(=O)NCC2CCCO2)S(=O)(=O)c2ccc(C)cc2)cc1 (stereo not drawn) | 10.1% |
| CCOC(=O)CN1C(=O)C(=O)c2cc(C)ccc21 | 40.6% (active) |
| Cc1ccc(NC(=S)Nc2ccc(F)cc2)cc1 | 9.82% |
| CC[C@]1(C(=O)OC)[C@H]2C(=O)N(Cc3ccccc3)C(=O)[C@H]2[C@H]2CN=C(SCc3ccc(Cl)cc3)N21 | -1.44% |
| OCC[C@H]1C[C@H](O)[C@@H](O)[C@]2(CCCCO2)O1 | 1.27% |
| CNS(=O)(=O)c1ccc(N2CCCC2=O)c([N+](=O)[O-])c1 | -2.31% |
| Cc1cccc(NC(=O)Cc2ccc(Br)cc2)n1 | 2.04% |
| CCOC(=O)c1c(-n2cnnn2)sc(C)c1C | 18.6% |
| CC(=O)N1c2ccc(S(=O)(=O)N3CCCC(C(=O)Nc4ccc(C)cc4C)C3)cc2CC1C (stereo not drawn) | -10.6% |
| Cc1cccc(C)c1NC(=O)C(Cl)C(=O)c1ccccc1 (stereo not drawn) | 34.4% (active) |
| N#Cc1cccc(NC(=O)CCC2CCCC2)c1 | -3.46% |
| COc1ccc(-n2c(O)c(C=NCC(c3ccco3)N3CCCC3)c3ccccc3c2=O)cc1OC (stereo not drawn) | 12.1% |
| Cn1ccs/c1=N\S(=O)(=O)c1ccc(C(C)(C)C)cc1 | 4.78% |
| COc1cc(C2C(N3C(=O)c4ccccc4C3=O)C(=O)N2c2ccc(C)c(C)c2)cc(OC)c1OC (stereo not drawn) | 8.56% |
| Cc1ccc(C(=O)CNc2ccc(F)cc2)cc1 | 42.7% (active) |
| CSCCC(NC(=O)COc1ccccc1)C(=O)OCc1ccc(Cl)cc1 (stereo not drawn) | -17.1% |
| CCOCCCNC(=O)C(NC(=O)Cc1c[nH]c2ccccc12)c1ccc(OC)cc1 (stereo not drawn) | 12.1% |
| CCCNC(=O)CCn1cc(-c2ccc(OC)cc2)nc1CCN | 7.6% |
| Cc1cc(O)c(C2(O)C(=O)Nc3ccccc32)cc1C (stereo not drawn) | 10.4% |
| Cc1ccc(C(=O)NC2CCN(C(=O)Nc3ccc(F)cc3)CC2)cc1 | 6.33% |
| COC(=O)CSc1nc2c(c(C3CC=CCC3)c1C#N)CCC2 (stereo not drawn) | 0.33% |
| CC1(C)NC(=O)N(CCOc2cccc(Oc3ccccc3)c2)C1=O | 10.6% |
| Cc1cccc(C2c3[nH]c4ccccc4c3CCN2C(=O)c2cc(-c3cccn3C)n[nH]2)n1 (stereo not drawn) | -17.1% |
| COc1cc2sc(C)nc2cc1C | -8.04% |

| Structure (SMILES) | inhibition |
| --- | --- |
| C=CCn1c(C(C)NC(=O)CC)nc2ccccc21 (stereo not drawn) | 18% |
| CCn1cc(CCC(=O)NCc2ccc(F)cc2)c2ccccc21 | -13.5% |
| O=C(CCc1[nH]c2ccccc2c1Sc1ccccc1)N(CCO)CCO | 8.56% |
| COC(=O)c1c(NC(=O)C(=O)N2CCCCC2)sc2c1CC(C)(C)OC2 | -12.8% |
| O=C(c1cc2ccccc2s1)N1CCN(c2ccccn2)CC1 | 5.35% |
| CCOC(=O)c1sc(-c2cccc([N+](=O)[O-])c2)cc1N | -25.6% |
| O=C(CNC(=O)c1ccccc1Br)NCCSc1ccc(Br)cc1 | 3.63% |
| Nc1nnc(C2CCCC2)s1 | 11.4% |
| Cc1cc(NC(=O)CN2CCC(O)(c3cccc(F)c3)CC2)no1 | 10.8% |
| CCN(CC(=O)NCc1ccco1)S(=O)(=O)c1ccc(F)cc1 | -7.35% |
| C[n+]1ccc(C(=O)NCc2ccccc2)cc1 | -0.68% |
| O=C(COC(=O)Cn1cnc2ccccc2c1=O)NCC12CC3CC(CC(C3)C1)C2 | 0.67% |
| O=C(C1CC(=O)N(c2ccc(F)cc2)C1)N1CCN(c2ccccc2)CC1 (stereo not drawn) | 14% |
| CN(O)C(=S)c1ccccc1 | 41.1% (active) |
| CN1CC(=O)N=C1N | 16.7% and 15.6% |
| Cc1ccc(NC(=O)CN2CCCCC2)c2c1CC(C)(C)O2 | -2.22% |
| Cc1ccc(NC2(C#N)C(=O)Nc3ccccc32)cc1 (stereo not drawn) | 63.2% (active) |
| CCCOC(=O)Cc1c(O)c2ccccc2[nH]c1=O | 15.1% |
| O=C1c2ccccc2C(=O)N1c1ccccc1S(=O)C(F)(F)F (stereo not drawn) | 1.53% |
| CN(CC(=O)O)C(=O)c1ccccc1 | 10.9% |
| CCn1cc(/C=C2/SC(=S)NC2=O)c(C)n1 | 9.33% |
| O=C1c2ccccc2C(=O)N1CCOc1ccc(F)cc1 | -0.37% |
| O/N=C(\c1ccc2c(c1)OCCO2)C1CCCCC1 | 10.1% |
